The record followed here is PubChem BioAssay (NCI).

The structures appear in SMILES notation. This is part of a sample that, as a whole, favours compounds with a hit. Of some 83,000 tested, about 20% had one in any assay.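 Results are percent growth after 48 hours of single-concentration exposure. 100 means growth as in untreated cells, lower positive values show inhibition; negative values down to -100 show cell death.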 Active and inactive are the calls of the source. How the source made its calls: active means growth percent below 10; inactive means the rest.

In one assay the test system is BT-549 breast. As to the kind of experiment: NCI-60 one-dose screen, 48 h (100 = growth as untreated, 0 = no growth, -100 = all killed). To be noted: 10 µM unless noted.
As to `CCN(CCNc1ccc(C)c2sc3cc(Cl)ccc3c(=O)c12)CC(C)O` (stereo not given), the growth is 110% (inactive). The same measure, in the same setting: next, `CC1(C)CC[C@]23CC[C@]4(C)[C@H](CC[C@@H]5[C@@]6(C)C/C(=C/c7cccnc7)C(=O)C(C)(C)[C@@H]6CC[C@]54C)[C@H]2[C@H]1OC3=O`: 31.7% [100 µM] (inactive); `Cc1ccc(-n2nc3n(/c2=N\C(=O)NS(=O)(=O)c2ccc(C)cc2)CCN3C2=NCCN2)cc1`: 84.4% (inactive).

Take `O=C1Nc2ccccc2/C1=C/C(=O)c1ccc(N2CCOCC2)cc1`: the growth was 97% (inactive).

As to `Nc1ccc(NC(=O)c2ccccc2)c2c1C(=O)c1ccccc1C2=O`, the growth is 101% (inactive). Still for that read-out and setting: with `CN(C)CCOc1ccc(/C(=C(/CCCl)c2ccccc2)c2ccccc2)cc1` the figure was 46.8% (inactive). Same read-out and setting: with `CC[C@@H]1NC(=O)[C@@H]2CCCCN2C(=O)[C@@H]2CCCN2C(=O)[C@@H](NC(=O)[C@H](Cc2cc(F)cc(F)c2)NC(=O)Nc2ccc(C3CC3)cc2F)[C@H](C)OC(=O)[C@@H]2C[C@@H](C)CN2C1=O` the figure was 5.79% (active).

A further assay has as its system MDA-MB-435 melanoma. The description is as above. To be noted: 10 µM unless noted.
As for `C=C(C)[C@@H]1CC[C@]2(C(=O)OC)CC[C@]3(C)[C@H](CC[C@@H]4[C@@]5(C)CC/C(=N\OCCC(=NCCC#N)NOCCC#N)C(C)(C)[C@@H]5CC[C@]43C)[C@@H]12`, the growth is 14.6% [100 µM] (inactive). Take `CCCCN(CC)CC(CC)Nc1cc(OC)cc2cccnc12` (stereo not given): the growth is 102% (inactive). Turning to `COc1ccccc1S(=O)Nc1ccccc1` (stereo not given), the growth is 97.6% (inactive).

As to `COc1cc(Cl)cc(-c2nn(C(=O)NS(=O)(=O)c3ccccc3)cc2-c2ccncc2)c1`, the growth is 91% (inactive). On to `COc1ccc(CC(C#N)c2ccc(Cl)cc2)cc1` (stereo not given), for which the growth is 0.297% (active). Consider `COc1cc2c(c(OC)c1OC)-c1cc(I)c(O)cc1[C@@H](NC(C)=O)CC2`, for which the growth is 6.18% (active). The same measure, in the same setting: with `O=C(O)CSCc1nnc2n(Cc3ccccc3)c(=O)c3c4c(sc3n12)CCCC4` the figure was 112% (inactive); with `COc1ccc(C2NC(=O)C(C#N)c3c2sc2c(F)cccc32)cc1` (stereo not given), -9.11% (active); with `CCN=C1C=CC(=C(c2ccc(N(CC)CC)cc2)c2ccc(N(CC)CC)cc2)c2ccccc21`, -31.6% (active). For the compound `CC1(C)C(=NO)C(C)(C)C1=NO`, the growth was 92.2% (inactive). For `Cc1cc(SC#N)ncn1`, the growth was 107% (inactive). As for `COCc1nc2ccccc2[nH]1`, the growth is 102% (inactive). Still for that read-out and setting: next, `CCN1CCN(CC(=O)Nc2nc3ccc(NCc4ccc(Cl)cc4)cc3s2)CC1`: -10.6% (active). For the compound `C=C(C)C1CCC2(C(=O)O)CCC3(C)C(CCC4C5(C)CCC(OC(=O)NCc6ccccc6)C(C)(C)C5CCC43C)C12` (stereo not given), the growth was 58.7% (inactive). Take `CCc1ccc(C2=C/C(=C/c3ccccc3)C(=O)N2CCc2ccc(S(N)(=O)=O)cc2)cc1`: the growth is 110% (inactive). As to `CCN(CC)c1ccc2cc(NC(=O)OCCNC(=O)CCNC(=O)[C@H](CC(C)C)NC(=O)C(C)(C)NC(=O)C(C)(C)NC(=O)[C@H](CC(C)C)NC(=O)CCNC(=O)C(C)(C)NC(=O)[C@H](CC(C)C)NC(=O)CCNC(=O)[C@@](C)(CC)NC(=O)[C@H](C)NC(=O)CCNC(=O)C(C)(C)NC(=O)[C@H](C)NC(=O)[C@@H]3CCCN3C(=O)[C@@](C)(CC)NC(=O)[C@H](Cc3ccccc3)NC(=O)C3CCCN3C(=O)C(C)(C)NC(=O)C3CCCN3C(=O)C(C)(C)NC(C)=O)c(=O)oc2c1` (stereo not given in full), the growth was -76.2% (active). Still for that read-out and setting: with `COC(=O)c1cc2c(=O)[nH]cc3c2c(n1)CCC3` the figure was 119% (inactive).

For the compound `C=C(CC(=O)OC)C(C)=O`, the growth is 116% (inactive). Same read-out and setting: next, `COc1ccc2c(c1)c(-c1noc(C(=O)c3cn(C)c4ncc(Br)cc34)n1)cn2C`: 63.1% (inactive); `CC(C)(C)OC(=O)N1C=C/C(=C\Cn2cc(-c3ccccc3)nn2)CC1`: 85.2% (inactive); `COc1cc2c(c(OC)c1OC)-c1ccc(NNC(N)=S)c(=O)cc1[C@@H](NC(C)=O)CC2`: -12.2% (active). For `CC(C)OC(=O)Nc1cc(F)ccc1F`, the growth is 99.4% (inactive). Still for that read-out and setting: with `C=C(C)[C@@H]1CC[C@]2(C)[C@H](CC[C@@H]3[C@@H]([C@@](C)(O)CCC=C(C)C)CC[C@]32C)[C@@]1(C)CCC(=O)O` the figure was -36.7% [100 µM] (active); with `COc1cc(-c2cc(-c3ccc(Nc4ncnc5cc(Cl)ccc45)cc3)nc(N3CCCCC3)n2)cc(OC)c1OC`, 106% (inactive); with `Cc1ccc(NC(=S)/N=c2/n(-c3ccccc3)nc3n2CCN3C2=NCCN2)cc1`, 105% (inactive). Consider `COc1c(B(O)O)cccc1-c1nc2ccc3[nH]ncc3c2c2c1CCC2`, for which the growth is 64% (inactive). Same read-out and setting: with `O=C1Nc2ccccc2/C1=C/C(=O)c1ccc(N2CCCC2)cc1` the figure was -51.9% (active); with `COc1cc(C(=O)/C=C/c2c(-c3ccc(F)cc3)nc3sccn23)cc(OC)c1OC`, -72.7% (active). Still for that read-out and setting: next, `COc1ccc(C2CC(c3cc(OC)c(OC)c(OC)c3)=NN2C(C)=O)cc1OCC(=O)Nc1nc2ccc(C(F)(F)F)cc2s1` (stereo not given): 69.5% (inactive). For the compound `CN(C)c1cc(NN=C(c2ccc(O)cc2)c2ccc(O)cc2)c([N+](=O)[O-])cc1[N+](=O)[O-]`, the growth is 84.9% (inactive). Still for that read-out and setting: next, `CC[C@@](C)(NC(=O)[C@H](C)NC(=O)CCNC(=O)C(C)(C)NC(=O)[C@H](C)NC(=O)[C@@H]1CCCN1C(=O)[C@@](C)(CC)NC(=O)[C@H](Cc1ccccc1)NC(=O)C1CCCN1C(=O)C(C)(C)NC(=O)C1CCCN1C(=O)C(C)(C)NC(C)=O)C(=O)NCCC(=O)N[C@@H](CC(C)C)C(=O)NC(C)(C)C(=O)NCCC(=O)N[C@@H](CC(C)C)C(=O)NC(C)(C)C(=O)NC(C)(C)C(=O)N[C@@H](CC(C)C)C(=O)NCCC(=O)NCO` (stereo not given in full): -89.2% (active); `CCN(CCNc1ccc(C)c2sc3cc(Cl)ccc3c(=O)c12)CC(C)O` (stereo not given): 6% (active). In the case of `CC1(C)CC[C@]23CC[C@]4(C)[C@H](CC[C@@H]5[C@@]6(C)C/C(=C/c7cccnc7)C(=O)C(C)(C)[C@@H]6CC[C@]54C)[C@H]2[C@H]1OC3=O`, the growth was 36% [100 µM] (inactive). On the same count and under the same terms, next, `Cc1ccc(-n2nc3n(/c2=N\C(=O)NS(=O)(=O)c2ccc(C)cc2)CCN3C2=NCCN2)cc1`: 97.3% (inactive); `O=C1Nc2ccccc2/C1=C/C(=O)c1ccc(N2CCOCC2)cc1`: 96% (inactive). For the compound `Nc1ccc(NC(=O)c2ccccc2)c2c1C(=O)c1ccccc1C2=O`, the growth was 98.2% (inactive). For the compound `CN(C)CCOc1ccc(/C(=C(/CCCl)c2ccccc2)c2ccccc2)cc1`, the growth is -7.62% (active). Take `CC[C@@H]1NC(=O)[C@@H]2CCCCN2C(=O)[C@@H]2CCCN2C(=O)[C@@H](NC(=O)[C@H](Cc2cc(F)cc(F)c2)NC(=O)Nc2ccc(C3CC3)cc2F)[C@H](C)OC(=O)[C@@H]2C[C@@H](C)CN2C1=O`: the growth is 3.08% (active).
